# Laboratory results reported in PubChem BioAssay (Tox21).
# Values without a mark were called inactive. Inconclusive results are not listed. A call without a number means that no potency is given here. Activity calls are given as the source filed them. Unless noted, calls come from the whole dose curve; as a rule, active = well fitted curve in the direction sought with a large enough effect in the repeat runs; inconclusive = weak or mixed curves; inactive = no such curve, though single readings can be large; an effect the other way counts as inactive or inconclusive.
# Assays:
# [1] = qHTS assay to identify small molecule agonists of H2AX - cell viability counter screen (AID 1224847; calls by dose curve; note: top concentration of the series differs between compounds; nearly all actives have a fitted effect of over 30% in size)
# Summary of the method: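 We seed wild-type CHO-K1 cells overnight, treat them for 3 hr at 37C with compounds in 15-concentration series, and quantify remaining viability by CellTiter-Glo luminescence.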
# [2] = qHTS assay to identify small molecule antagonists of the estrogen related receptor (ERR) signaling pathway from Tox21 library (AID 1224848); note: nearly all actives have a fitted effect of over 50% in size
# Summary of the method: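 Screening used an ERR reporter line supplied by NTP, exposed for 18 h at 37 C to library compounds delivered in DMSO. Signal was luciferase luminescence developed with ONE-Glo at room temperature for 30 min.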
# [3] = qHTS assay to identify small molecule agonists of the estrogen related receptor (ERR) signaling pathway from Tox21 library (AID 1224849; calls by dose curve; note: nearly all actives have a fitted effect of over 15% in size); conditions: ERR reporter cell line, ONE-Glo luciferase, 18 h; at 92.4 µM (top of the series) unless noted
# Summary of the method: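 Agonist signal is luciferase luminescence from an ERR reporter cell line treated 18 h at 37 C with DMSO-dissolved compounds, read 30 min after ONE-Glo addition at room temperature.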
# [4] = A CellTox Green Cytotoxicity Assay to monitor cytotoxicity in HEK293 cells - 0 hour (AID 1224869); note: nearly all actives have a fitted effect of over 50% in size
# Summary of the method: (§1)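 Cytotoxicity was tracked continuously in HEK293 cells by a DNA-binding dye excluded from viable cells. Compounds were transferred in DMSO 5 h after seeding; fluorescence was recorded at intervals up to 40 h.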
# [5] = qHTS RealTime-Glo MT Cell Viability Assay in HepG2 cells - 40 hour (AID 1224870); note: nearly all actives have a fitted effect of over 50% in size
# Summary of the method: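 HepG2 cells mixed with RealTime-Glo MT reagents (NanoLuc plus cell-permeant prosubstrate) were seeded at 600 cells/well, incubated 5 h at 37 C/5% CO2, then pinned with compounds in DMSO; nonlytic luminescence tracked viability during 40 h treatment.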
# [6] = A CellTox Green Cytotoxicity Assay to monitor cytotoxicity in HEK293 cells - 40 hour (AID 1224871); note: nearly all actives have a fitted effect of over 45% in size
# Summary of the method: as §1
# [7] = qHTS RealTime-Glo MT Cell Viability Assay in HepG2 cells - 24 hour (AID 1224867); note: nearly all actives have a fitted effect of over 50% in size
# Summary of the method: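 Tox21 10K library screened in qHTS format on HepG2 cells carrying RealTime-Glo reagents. Compounds were added after a 5 h preincubation, and the luminescent signal from continuous culture was measured repeatedly during 40 h treatment.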
# [8] = qHTS RealTime-Glo MT Cell Viability Assay in HEK293 cells - 32 hour (AID 1224868)
# Summary of the method: (§2)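 Luminescence generated by NanoLuc from substrate produced by living HEK293 cells served as the viability signal. Each value reflects the reading at its stated time point during continuous 40 h compound exposure at 37 C.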
# [9] = qHTS RealTime-Glo MT Cell Viability Assay in HEK293 cells - 16 hour (AID 1224872); note: nearly all actives have a fitted effect of over 50% in size; note: potency is the fitted concentration of half-maximal effect; for activity change, negative = cytotoxicity: top concentration of the series differs between compounds
# Summary of the method: as §2
# [10] = qHTS assay to identify small molecule agonists of the hypoxia (HIF-1) signaling pathway (AID 1224846; active = well fitted activation curve with a large enough effect in the signal ratio in the repeat runs, not every such curve was filed as active; the % refers to the signal ratio)
# Summary of the method: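 Steps: seed ME-180 HRE-bla cells (2,000/well, 0.5% dialyzed FBS); incubate 5 hrs at 37C; pin-transfer compounds or DMSO; incubate 17 hrs; add LiveBLAzer B/G substrate CCF4-AM; measure reporter activation by FRET.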
structure (smiles),measurement,setting,value
C#CC(C)N(C)C(=O)Nc1ccc(Cl)cc1 (stereo not given),Potency,[1],inactive
same,Potency,[2],inactive
same,"activity change, positive = activation",[3],5.26%
same,outcome,[4],inactive
same,outcome,[5],inactive
same,Potency,[6],inactive
CCCCNc1ccc(C(=O)OCCN(C)C)cc1,Potency,[1],inactive
same,outcome,[7],inactive
same,Potency,[8],inactive
same,outcome,[4],inactive
same,outcome,[5],inactive
same,Potency,[9],inactive
Cc1cc(NC(=O)C2=C(O)c3ccccc3S(=O)(=O)N2C)no1,Potency,[1],inactive
same,outcome,[7],inactive
same,Potency,[8],inactive
same,outcome,[4],inactive
same,outcome,[5],inactive
same,Potency,[6],inactive
same,Potency,[9],inactive
CCOC(=O)c1ccc(OC(=O)CCCCCN=C(N)N)cc1,Potency,[1],inactive
same,outcome,[7],inactive
same,Potency,[8],inactive
same,outcome,[4],inactive
same,outcome,[5],inactive
same,Potency,[6],inactive
same,Potency,[9],inactive
COC(=O)[C@@H]1[C@H]2C[C@H]3c4[nH]c5ccccc5c4CCN3C[C@@H]2CC[C@@H]1O,Potency,[1],inactive
same,Potency,[2],inactive
same,"activity change, positive = activation",[3],33.5% [at 42.5 µM] (active)
same,outcome,[7],inactive
same,Potency,[8],inactive
same,outcome,[4],inactive
same,outcome,[5],inactive
same,Potency,[6],inactive
same,Potency,[9],inactive
NC(CO)C(=O)NNCc1ccc(O)c(O)c1O (stereo not given),Potency,[1],inactive
same,Potency,[2],inactive
same,"activity change, positive = activation",[3],1.5% [at 42.5 µM]
same,outcome,[7],inactive
same,Potency,[8],inactive
same,outcome,[4],inactive
same,outcome,[5],inactive
same,Potency,[9],inactive
CC1=C(C(=O)O)N2C(=O)[C@@H](NC(=O)[C@H](N)c3ccc(O)cc3)[C@H]2SC1,Potency,[1],inactive
same,outcome,[7],inactive
same,outcome,[5],inactive
same,Potency,[6],inactive
same,Potency,[9],inactive
C[C@H](CCC(=O)O)[C@H]1CC[C@H]2[C@@H]3C(=O)C[C@@H]4CC(=O)CC[C@]4(C)[C@H]3CC(=O)[C@]12C,Potency,[1],inactive
same,Potency,[2],inactive
same,"activity change, positive = activation",[3],-0.444% [at 42.5 µM]
same,outcome,[7],inactive
same,Potency,[8],inactive
same,outcome,[5],inactive
same,Potency,[6],inactive
same,Potency,[9],inactive
COc1cc(NS(=O)(=O)c2ccc(N)cc2)nc(OC)n1,Potency,[1],inactive
same,Potency,[2],inactive
same,outcome,[7],inactive
same,outcome,[4],inactive
same,outcome,[5],inactive
same,Potency,[6],inactive
same,Potency,[9],inactive
Cc1ccccc1OCC(O)CO (stereo not given),Potency,[1],inactive
same,Potency,[2],inactive
same,"activity change, positive = activation",[3],1.39% [at 42.5 µM]
same,outcome,[7],inactive
same,Potency,[8],inactive
same,outcome,[4],inactive
same,outcome,[5],inactive
same,Potency,[6],inactive
same,Potency,[9],inactive
O=C(CCNNC(=O)c1ccncc1)NCc1ccccc1,Potency,[1],inactive
same,outcome,[7],inactive
same,Potency,[8],inactive
same,outcome,[4],inactive
same,outcome,[5],inactive
same,Potency,[6],inactive
same,Potency,[9],inactive
CO[C@@H]1[C@@H](OC(N)=O)[C@@H](O)[C@H](Oc2ccc3c(O)c(NC(=O)c4ccc(O)c(CC=C(C)C)c4)c(=O)oc3c2C)OC1(C)C,Potency,[1],inactive
same,Potency,[2],inactive
same,"activity change, positive = activation",[3],-2.51% [at 42.5 µM]
same,outcome,[7],inactive
same,Potency,[8],inactive
same,outcome,[4],inactive
same,outcome,[5],inactive
same,Potency,[9],inactive
CCN(CC)CC(=O)Nc1c(C)cccc1C,Potency,[1],inactive
same,Potency,[2],inactive
same,outcome,[7],inactive
same,outcome,[5],inactive
same,Potency,[6],inactive
same,Potency,[9],10.7 µM (active)
CCOC(=O)c1ncn2c1CN(C)C(=O)c1cc(F)ccc1-2,Potency,[1],inactive
same,outcome,[7],inactive
same,Potency,[8],inactive
same,outcome,[4],inactive
same,outcome,[5],inactive
same,Potency,[6],inactive
same,Potency,[9],inactive
CC(=O)CCCCn1c(=O)c2c(ncn2C)n(C)c1=O,Potency,[1],inactive
same,Potency,[2],inactive
same,"activity change, positive = activation",[3],-5.11% [at 42.5 µM]
same,outcome,[7],inactive
same,Potency,[8],inactive
same,outcome,[4],inactive
same,outcome,[5],inactive
same,Potency,[6],inactive
same,Potency,[9],inactive
Cc1cc(C(C)(C)C)c(O)c(C)c1CC1=NCCN1,Potency,[1],inactive
same,outcome,[7],inactive
same,Potency,[8],inactive
same,outcome,[5],inactive
same,Potency,[6],inactive
same,Potency,[9],inactive
CCCCOCCOC(=O)COc1nc(Cl)c(Cl)cc1Cl,Potency,[1],inactive
same,Potency,[2],inactive
same,"activity change, positive = activation",[3],0.145%
same,outcome,[7],inactive
same,outcome,[5],inactive
same,Potency,[6],inactive
same,Potency,[9],inactive
CCCN1C[C@H](CSC)C[C@@H]2c3cccc4[nH]cc(c34)C[C@H]21,Potency,[1],inactive
same,outcome,[7],inactive
same,Potency,[8],inactive
same,outcome,[5],inactive
same,Potency,[6],inactive
same,Potency,[9],inactive
COc1ccc2c(c1OC)C(=O)O[C@@H]2[C@H]1c2c(cc3c(c2OC)OCO3)CCN1C,Potency,[1],inactive
same,Potency,[2],inactive
same,"activity change, positive = activation",[3],-16% [at 42.5 µM]
same,outcome,[7],inactive
same,outcome,[4],inactive
same,outcome,[5],inactive
same,Potency,[6],inactive
same,Potency,[9],inactive
CN1CCN(CC(=O)N2c3ccccc3C(=O)Nc3cccnc32)CC1,"activity change, negative = cytotoxicity",[1],-0.342% [at 14 µM]
same,"activity, negative = inhibition",[2],0.334% [at 8.39 µM]
same,"activity change, positive = activation",[3],-0.263% [at 8.39 µM]
same,"activity change, negative = cytotoxicity",[7],0.294% [at 6.97 µM]
same,"activity change, negative = cytotoxic",[8],5.96% [at 6.97 µM]
same,cytotoxicity,[4],1.41% [at 6.97 µM]
same,"activity change, negative = cytotoxic",[5],3.53% [at 6.97 µM]
same,"activity change, negative = cytotoxicity",[9],13.3% [at 6.97 µM]
N[C@@H](COP(=O)(O)O)C(=O)O,"activity change, negative = cytotoxicity",[1],-1.2% [at 31.6 µM]
same,"activity change, negative = cytotoxic",[5],1.81% [at 15.8 µM]
same,cytotoxicity increase,[6],-6.71% [at 15.8 µM]
same,"activity change, negative = cytotoxicity",[9],6.19% [at 15.8 µM]
CC(C)NCC(O)COc1ccc(COCCOC(C)C)cc1 (stereo not given),Potency,[1],inactive
same,outcome,[7],inactive
same,outcome,[4],inactive
same,outcome,[5],inactive
same,Potency,[6],inactive
same,Potency,[9],inactive
O=P(O)(O)OP(=O)(O)O,Potency,[1],inactive
same,Potency,[8],inactive
same,outcome,[5],inactive
same,Potency,[6],inactive
same,Potency,[9],inactive
CC(=O)c1ccc2c(c1)Cc1ccccc1-2,outcome,[10],inactive
same,Potency,[8],inactive
same,outcome,[4],inactive
same,outcome,[5],inactive
same,Potency,[9],inactive
CC(C)NCC(O)COc1cccc2[nH]ccc12 (stereo not given),Potency,[1],inactive
same,Potency,[8],inactive
same,outcome,[4],inactive
same,outcome,[5],inactive
same,Potency,[6],inactive
same,Potency,[9],inactive
